# Experimental data as given in PubChem BioAssay (NCATS).
# Inconclusive results are not listed. Entries that show only a call come without a potency. Calls of active or inactive are those of the source. Unless noted, the call rests on the fitted dose curve.
# Test system: not listed separately
# Assay: A High-Content qHTS Against Drug Library for the Identification of Small Molecules that Inhibit DYT1 Early Onset Primary Dystonia-Associated Cell Pathology (AID 1645839)
# Conditions: HEK293 Flp-In EGFP-delE TorsinA, punctate imaging, 48 h; series mostly up to 46.1 µM
# Procedure, shortened: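 Flp-In T-REx 293 cells with tetracycline-inducible EGFP-delE hTOR1A (WT EGFP-hTOR1A as reference), 800 cells/well; compound added with tetracycline, 48 h at 37 C. Fixed, permeabilized cells imaged; %pathology (punctate TorsinA) primary, cell count counterscreen.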
# Potency means the concentration at half of the fitted maximal effect.
SMILES,"% pathology change, negative = correction",Potency
NC[C@H]1O[C@H](O[C@H]2[C@H](O[C@@H]3O[C@H](CO)[C@@H](O)[C@H]3O)C(O)[C@H](N)C[C@@H]2N)[C@H](N)[C@@H](O)[C@@H]1O (some centres undefined),1.85% [at 9.22 µM] (inactive),
COc1cc2c(cc1OC)[C@@H]1CC(=O)[C@@H](CC(C)C)CN1CC2,,inactive
NC(CO)(CO)CO,,inactive
CCOC(=O)/C=C(C)/C=C/C=C(C)/C=C/c1c(C)cc(OC)c(C)c1C,,inactive
OC[C@H]1O[C@H](O[C@]2(CCl)O[C@H](CCl)[C@@H](O)[C@@H]2O)[C@H](O)[C@@H](O)[C@H]1Cl,,inactive
O=c1[nH]c(=O)n([C@H]2CCCO2)cc1F,,inactive
CC1(C)O[C@@H]2C[C@H]3[C@@H]4C[C@H](F)C5=CC(=O)CC[C@]5(C)[C@H]4[C@@H](O)C[C@]3(C)[C@]2(C(=O)CO)O1,,inactive
Cc1cccn2c(=O)c(-c3nnn[nH]3)cnc12,,inactive
NCCC(O)(P(=O)(O)O)P(=O)(O)O,,inactive
CCN1CCCC1=O,,inactive
O=C(N/N=C/c1ccccc1O)c1ccncc1,,inactive
CC(C)(C)NC(=O)[C@@H]1CN(Cc2cccnc2)CCN1C[C@@H](O)C[C@@H](Cc1ccccc1)C(=O)N[C@H]1c2ccccc2C[C@H]1O,,inactive
CCCCS(=O)(=O)N[C@@H](Cc1ccc(OCCCCC2CCNCC2)cc1)C(=O)O,,inactive
CCCCc1nc(Cl)c(CO)n1Cc1ccc(-c2ccccc2-c2nn[nH]n2)cc1,,inactive
Nc1ccc(/C=C/c2ccc(N)cc2S(=O)(=O)O)c(S(=O)(=O)O)c1,12.8% [at 0.369 µM] (inactive),
C[C@H](O)C(=O)Nc1c(I)c(C(=O)NC(CO)CO)c(I)c(C(=O)NC(CO)CO)c1I,,inactive
OCc1ccccc1O,,inactive
COc1cc(/C=C/C(=O)O[C@H]2CC[C@]34C[C@]35CC[C@]3(C)[C@@H]([C@H](C)CCC=C(C)C)CC[C@@]3(C)[C@@H]5CC[C@H]4C2(C)C)ccc1O,,inactive
NC[C@H]1O[C@H](O[C@H]2[C@H](O)[C@@H](O[C@H]3O[C@H](CO)[C@@H](O)[C@H](N)[C@H]3O)[C@H](N)C[C@@H]2N)[C@H](N)[C@@H](O)[C@@H]1O,,inactive
CC(=O)Nc1c(I)cc(I)c(C(=O)O)c1I,,inactive
CCOC(=O)COc1ccc2c(C)c(CCN(CC)CC)c(=O)oc2c1Cl,,inactive
O=C1OC2(c3ccc(O)cc3Oc3cc(O)ccc32)c2ccccc21,,7.08 µM (active)
CCOC(=O)n1ccn(C)c1=S,,inactive
CC(C)(C(=O)c1cccnc1)c1cccnc1,,inactive
Cc1nc2n(c(=O)c1CCN1CCC(c3noc4cc(F)ccc34)CC1)CCC[C@H]2O,,inactive
O=c1ccc2ccccc2o1,,inactive
CCOc1ccc2nc3cc(N)ccc3c(N)c2c1,,inactive
CN(C)CCOc1ccccc1Cc1ccccc1,,inactive
CCOC(=O)[C@H](CCc1ccccc1)N[C@@H](C)C(=O)N1Cc2ccccc2C[C@H]1C(=O)O,,inactive

# Target: Cytochrome P450 2D6 (Homo sapiens) (UniProt P10635)
# Sequence (P10635 whole entry, looked up): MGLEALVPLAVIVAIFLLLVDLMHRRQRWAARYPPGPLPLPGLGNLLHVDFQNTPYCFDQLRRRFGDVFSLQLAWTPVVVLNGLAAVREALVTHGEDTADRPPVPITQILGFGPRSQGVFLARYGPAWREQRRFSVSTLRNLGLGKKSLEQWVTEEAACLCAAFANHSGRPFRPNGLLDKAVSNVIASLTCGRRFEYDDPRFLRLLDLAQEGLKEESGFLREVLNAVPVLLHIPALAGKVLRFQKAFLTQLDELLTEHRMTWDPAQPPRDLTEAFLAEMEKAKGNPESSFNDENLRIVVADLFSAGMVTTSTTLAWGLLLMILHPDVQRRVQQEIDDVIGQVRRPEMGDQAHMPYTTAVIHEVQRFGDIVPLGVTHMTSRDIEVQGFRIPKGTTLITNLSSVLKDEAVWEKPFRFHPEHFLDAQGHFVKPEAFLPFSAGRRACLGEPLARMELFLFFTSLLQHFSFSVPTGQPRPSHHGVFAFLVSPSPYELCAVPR
# Assay: Cytochrome P450 family 2 subfamily D member 6 (CYP2D6) small molecule antagonists: luciferase biochemical (cell-free) qHTS assay (AID 1645840; active means well fitted inhibition curve with a large enough effect in the repeat runs; further: nearly all actives have a fitted effect of over 55% in size)
# Conditions: P450-Glo CYP2D6 enzyme, luciferin luminescence, 1 h; series mostly up to 57.4 µM
# Procedure, shortened: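 P450-Glo luminescent screen: recombinant CYP2D6 enzyme–proluciferin substrate mix preincubated with compound 10 min at room temperature, then NADPH regeneration added for 1 h at room temperature. Detection reagent added for 20 min; luciferin light read as relative luminescence units.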
SMILES,Potency,"activity change, negative = inhibition"
COc1cccc(CCc2ccccc2OCC(CN(C)C)OC(=O)CCC(=O)O)c1 (centres undefined),0.195 µM (active),
CCCCOc1cc(C(=O)NCCN(CC)CC)c2ccccc2n1,8.71 µM (active),
NC(CO)(CO)CO,inactive,
OC[C@H]1O[C@H](O[C@]2(CCl)O[C@H](CCl)[C@@H](O)[C@@H]2O)[C@H](O)[C@@H](O)[C@H]1Cl,inactive,
CC(=O)O[C@]1(C(C)=O)CC[C@H]2[C@@H]3C[C@H](C)C4=CC(=O)CC[C@]4(C)[C@H]3CC[C@@]21C,inactive,
O=c1[nH]c(=O)n([C@H]2CCCO2)cc1F,inactive,
CN1CCC(=C2c3ccccc3Sc3ccccc32)CC1,1.38 µM (active),
CCCCS(=O)(=O)N[C@@H](Cc1ccc(OCCCCC2CCNCC2)cc1)C(=O)O,inactive,
Nc1ccc(/C=C/c2ccc(N)cc2S(=O)(=O)O)c(S(=O)(=O)O)c1,,18.7% [at 0.91 µM] (inactive)
OCc1ccccc1O,inactive,
COc1cc(/C=C/C(=O)O[C@H]2CC[C@]34C[C@]35CC[C@]3(C)[C@@H]([C@H](C)CCC=C(C)C)CC[C@@]3(C)[C@@H]5CC[C@H]4C2(C)C)ccc1O,inactive,
NC[C@H]1O[C@H](O[C@H]2[C@H](O)[C@@H](O[C@H]3O[C@H](CO)[C@@H](O)[C@H](N)[C@H]3O)[C@H](N)C[C@@H]2N)[C@H](N)[C@@H](O)[C@@H]1O,inactive,
O=C1OC2(c3ccc(O)cc3Oc3cc(O)ccc32)c2ccccc21,inactive,
CCOC(=O)n1ccn(C)c1=S,inactive,
CCCCOc1ccc(OCCCN2CCOCC2)cc1,13.8 µM (active),
CC(C)(C(=O)c1cccnc1)c1cccnc1,inactive,
COC(=O)C1=C(C)NC(C)=C(C(=O)O[C@@H]2CCCN(Cc3ccccc3)C2)[C@@H]1c1cccc([N+](=O)[O-])c1,6.92 µM (active),
Cc1nc2n(c(=O)c1CCN1CCC(c3noc4cc(F)ccc34)CC1)CCC[C@H]2O,12 µM (active),
CCN(CC)CCOC(=O)C(c1ccccc1)C1CCCCC1 (centres undefined),3.09 µM (active),
CCOC(=O)[C@H](CCc1ccccc1)N[C@@H](C)C(=O)N1Cc2ccccc2C[C@H]1C(=O)O,inactive,
